D3 ag: qHTS of D3 Dopamine Receptor Agonist: qHTS; D(3) dopamine receptor (Homo sapiens), P35462; D3R DiscoveRx beta-arrestin cells, luminescence, 90 min; max activation, %; hit rate 0.58% among 410,000; in the data active = max activation above about 30%; also: 0% is about no effect
Target sequence (P35462 whole entry, looked up): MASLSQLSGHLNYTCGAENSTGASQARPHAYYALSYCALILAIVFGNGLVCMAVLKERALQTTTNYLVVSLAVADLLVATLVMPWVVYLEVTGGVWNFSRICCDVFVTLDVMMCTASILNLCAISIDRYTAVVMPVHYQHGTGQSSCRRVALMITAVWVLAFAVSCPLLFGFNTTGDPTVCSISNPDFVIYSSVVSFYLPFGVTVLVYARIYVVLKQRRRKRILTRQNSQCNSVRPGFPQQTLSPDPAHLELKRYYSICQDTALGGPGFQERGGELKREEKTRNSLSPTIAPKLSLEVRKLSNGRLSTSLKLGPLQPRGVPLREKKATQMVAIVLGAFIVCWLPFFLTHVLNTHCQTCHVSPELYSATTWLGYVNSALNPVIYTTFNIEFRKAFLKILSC
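Cells at 1500/well, incubated overnight, then treated with pinned compounds (dopamine as control) for 90 min at 37 degrees C. DiscoveRx reagent added for 30 - 60 minutes at room temperature; luminescence read.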
IL1B secr inh: qHTS for Inhibitors of Inflammasome Signaling: IL-1-beta AlphaLISA Primary Screen. hit rate 4.7% among 360,000. AID 743279, 2014. activity change, % at 57.5 µM. THP-1 LPS/ATP IL-1B secretion, AlphaLISA, 16 h; hits give low values; in the data active = activity change below about -50%; inconclusive = mostly about -30% to -49%; also: % is scaled to controls: 0 for no effect and ±100 for the full control effect
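Secreted IL-1B measured by AlphaLISA bead assay after 16 h compound exposure of THP-1 cells; compounds (final up to 57.5 uM) added 1 h before LPS (250 ng/mL) and ATP (1.25 mM) stimulation; lower signal means less secretion.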
ClpP mod: qHTS Assay for Activators of ClpP; AID 651965, 2013; hit rate 1.9% among 340,000; Potency, µM (titrated, usually from 57.5 µM), for inactives: at the highest dose activity change, negative = active; purified B. subtilis ClpP, FRET peptide cleavage, 20 min; active = well fitted falling curve with a large enough effect; inconclusive = small, poorly fitted or top-dose-only effect; inactive = no such curve, though single readings can be large or run the other way; also: potency is read from the fitted curve at half-maximal effect; the source files actives as falling curves though it sought activators and does not explain the sign; nearly all actives have a fitted effect of over 65% in size
Target sequence (P80244 whole entry, looked up): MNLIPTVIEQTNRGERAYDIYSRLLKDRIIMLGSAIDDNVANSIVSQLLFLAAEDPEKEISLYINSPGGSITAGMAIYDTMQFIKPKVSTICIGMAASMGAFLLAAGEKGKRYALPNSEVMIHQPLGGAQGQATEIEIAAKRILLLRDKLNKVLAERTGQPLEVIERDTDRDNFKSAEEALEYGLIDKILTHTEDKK
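Purified B. subtilis ClpP, 10 microg/mL final in Tris/HCl pH8 with KCl, BSA, glycerol and Tween-20, cleaved an Abz/nitrotyrosine-quenched decapeptide. Fluorescence (ex 320, em 430) was read at 0 and 20 min at room temperature. Delta was normalized to 5.8 microM ADEP and DMSO/no-enzyme controls.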
D3 antag: qHTS of D3 Dopamine Receptor Antagonist: qHTS. AID 652054, 2013. hit rate 2.5% among 360,000. D(3) dopamine receptor (Homo sapiens), P35462. D3R cells, DiscoveRx beta-arrestin luminescence, antagonist mode; hits give low values. max response, negative = inhibition, %; in the data active = max response below about -50%; inconclusive = no clear call, values can overlap the other calls; also: % is scaled to controls: 0 for no effect and ±100 for the full control effect
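Cells plated overnight at 1500 cells/well, then exposed to library compounds with dopamine controls for 90 minutes at 37 degrees C. DiscoveRx reagent added for 30–60 minutes at room temperature; luminescence read, quantitative HTS format.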
TDP1 cell CPT: qHTS for Inhibitors of human tyrosyl-DNA phosphodiesterase 1 (TDP1): qHTS in cells in presence of CPT | chicken DT40 Tdp1-/-;hTDP1 cells + 20 nM CPT, ATP luminescence, 48 h | Potency, µM (highest dose often 46.2 µM), inactives show at the highest dose activity change, negative = growth inhibition, usual class: inhibitors | hit rate 12% among 420,000 | AID 686979, 2013; also: potency is read from the fitted curve at half-maximal effect; % is scaled to controls: 0 for no effect and ±100 for the full control effect; nearly all actives have a fitted effect of over 55% in size
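Cell growth measured by CellTiter-Glo luminescence after a minimum 48 h, 37 C compound exposure with 20 nM CPT in Tdp1-knockout DT40 cells stably expressing hTDP1, seeded 400/well; qHTS titration format.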
DT40 TDP1 no CPT: qHTS for Inhibitors of human tyrosyl-DNA phosphodiesterase 1 (TDP1): qHTS in cells in absence of CPT; DT40 Tdp1-/- hTDP1 cells, no CPT, ATP luminescence, 48 h; Potency, µM (highest dose often 46.2 µM), for inactives: at the highest dose activity change, negative = growth inhibition, hits mostly inhibitors; hit rate 15% among 420,000; also: potency is read from the fitted curve at half-maximal effect; % is scaled to controls: 0 for no effect and ±100 for the full control effect; nearly all actives have a fitted effect of over 55% in size
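DT40 Tdp1-/-;hTDP1 cells, no CPT (DMSO vehicle only), 400 cells/well; compounds pin-transferred; ≥48 hr, 37 °C; CellTiter-Glo 30 min RT dark, luminescence read.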
An asterisk follows results filed as active. Rows were chosen to be rich in hits. Some 21% of all compounds tested hit in one or more screens of this group. Unless noted, calls follow the shape of the dose curve; as a rule, active = well fitted inhibition curve with a large enough effect; inconclusive = small, poorly fitted or top-dose-only effect; inactive = flat fitted curve, though single readings scatter.

Screening O=C(NCC1CCCO1)C1CCN(S(=O)(=O)c2cc(Cl)ccc2Cl)CC1 (stereo unspecified) returned D3 ag 4.4, IL1B secr inh 35.2, D3 antag -2.5, TDP1 cell CPT 1.2% and DT40 TDP1 no CPT -3.7%.
COc1cccc(C2CN(c3ccc(F)cc3F)N=C2c2cccs2)c1OC (stereo unspecified) was read as D3 ag -10.3, IL1B secr inh 14.1, ClpP mod 3.7%, D3 antag -12.8, TDP1 cell CPT 16.4µM* and DT40 TDP1 no CPT inconclusive.
`CC1=N/C(=C/c2cc(Br)cc(Br)c2O)C(=O)O1` gave D3 ag -1.4, IL1B secr inh -5.6, ClpP mod -2.9%, D3 antag 62.5, TDP1 cell CPT -18.6% and DT40 TDP1 no CPT -13.1%.
Screening CC(=O)N1CCN(c2ccc(NC(=O)c3ccc(Br)o3)cc2Cl)CC1 returned D3 ag 1.0, IL1B secr inh inconclusive, ClpP mod 1.8%, D3 antag 0.2, TDP1 cell CPT 16.4µM* and DT40 TDP1 no CPT 25.9µM*.
`Cc1c(N2C(=O)/C(=C/c3cccc4ccccc34)SC2=S)c(=O)n(-c2ccccc2)n1C` gave D3 ag 5.0, IL1B secr inh -79.9*, ClpP mod -2.2%, D3 antag -5.1, TDP1 cell CPT inconclusive and DT40 TDP1 no CPT -16.8%.
Screening CC1CCCCN1S(=O)(=O)c1cccc2nonc12 (stereo unspecified) returned D3 ag -8.2, IL1B secr inh 21.7, ClpP mod 0.3%, D3 antag 0.2, TDP1 cell CPT -11.2% and DT40 TDP1 no CPT -6.9%.
For Cc1ccc(S(=O)(=O)N(CCC#N)C2CCCCC2)c2nsnc12 the results were D3 ag 5.0, IL1B secr inh 0.0, ClpP mod -0.7%, D3 antag 0.7, TDP1 cell CPT 16.4µM* and DT40 TDP1 no CPT 18.4µM*.
Cn1nc(-c2ccc(F)cc2)nc2c(=O)n(C)c(=O)nc1-2 was read as ClpP mod 0.0%, TDP1 cell CPT 0.447µM* and DT40 TDP1 no CPT 0.631µM*.
`N#Cc1ccc(C(C(=O)NC2CCCCC2)n2c(=O)c(-c3ccccc3)nc3ccccc32)cc1` (stereo unspecified) gave D3 ag 0.1, IL1B secr inh -15.3, ClpP mod inconclusive, D3 antag -5.2, TDP1 cell CPT inconclusive and DT40 TDP1 no CPT inconclusive.
`CCc1ccc(C(=O)c2cn(CC(=O)Nc3cccc(C)c3C)c3nc(C)ccc3c2=O)cc1` gave D3 ag -19.5, ClpP mod -4.4%, TDP1 cell CPT inconclusive and DT40 TDP1 no CPT -15.2%.
`CC(C)Oc1ccc(S(=O)(=O)N2CCOCC2)cc1NC(=O)CN1C(=O)NC2(CCCC2)C1=O` gave D3 ag -14.6, IL1B secr inh 0.0, ClpP mod -6.4%, D3 antag -0.3, TDP1 cell CPT -19.5% and DT40 TDP1 no CPT 1.7%.
COc1ccccc1OCCNC(=O)C(=O)c1c[nH]c2ccccc12 was read as D3 ag -2.7, IL1B secr inh 11.0, ClpP mod -0.5%, D3 antag -21.8, TDP1 cell CPT -21.9% and DT40 TDP1 no CPT -16.0%.
COc1ncc2nc(CCc3ccccc3)c(=O)n(Cc3ccc(F)cc3)c2n1 was read as TDP1 cell CPT inconclusive and DT40 TDP1 no CPT 23.1µM*.
Screening CCc1cc(=O)oc2cc(OC(C)C(=O)NCc3ccccn3)ccc12 (stereo unspecified) returned D3 ag -3.5, IL1B secr inh 5.4, ClpP mod 3.6%, D3 antag -1.0, TDP1 cell CPT -0.4% and DT40 TDP1 no CPT 0.5%.
CCCCCC(=O)NC(=S)Nc1ccc(N2CCCCC2)c(Cl)c1 was read as D3 ag -3.6, IL1B secr inh -4.4, ClpP mod -4.3%, D3 antag -2.2, TDP1 cell CPT -27.0% and DT40 TDP1 no CPT inconclusive.
Screening CCCC(C)NC(=O)CSc1nc2ccc(C)cc2[nH]1 (stereo unspecified) returned D3 ag 1.4, IL1B secr inh -5.7, ClpP mod 0.9%, D3 antag -4.8, TDP1 cell CPT -16.3% and DT40 TDP1 no CPT -19.9%.
Screening CN(C)CCCNc1nc(-c2ccccc2)nc2ccccc12 returned D3 ag 0.2, IL1B secr inh inconclusive, D3 antag 3.2, TDP1 cell CPT 27.3% and DT40 TDP1 no CPT -15.5%.
`Cc1cc(C(=O)N2CCc3ccccc3C2)on1` gave D3 ag 4.2, IL1B secr inh 3.7, ClpP mod -2.5%, D3 antag 5.8, TDP1 cell CPT 6.7% and DT40 TDP1 no CPT 6.4%.
`C/C(=N\NC(=S)NC1CCCCC1)c1ccc(O)cc1` gave D3 ag -9.1, IL1B secr inh inconclusive, D3 antag -7.6, TDP1 cell CPT inconclusive and DT40 TDP1 no CPT 16.4µM*.
`Cc1nc(-c2ccc(Cl)cc2)sc1CCNC(=O)C(=O)Nc1ccc2c(c1)OCCO2` gave D3 ag 6.1, ClpP mod -8.2%, TDP1 cell CPT inconclusive and DT40 TDP1 no CPT inconclusive.
For COc1ccc(CN2CCc3ccccc3C2)cc1Br the results were D3 ag -7.0, IL1B secr inh 3.1, ClpP mod 1.8%, D3 antag -92.4*, TDP1 cell CPT -2.9% and DT40 TDP1 no CPT inconclusive.
COc1ccc(/C=C2\SC(=S)N(CCCC(=O)N3CCN(C)CC3)C2=O)cc1 was read as D3 ag 6.4, IL1B secr inh -90.6*, D3 antag -11.5, TDP1 cell CPT inconclusive and DT40 TDP1 no CPT inconclusive.
CCOc1ccc(C(=O)Nc2ccccc2N2CCOCC2)cc1 was read as D3 ag -11.0, IL1B secr inh -21.3, ClpP mod -9.7%, D3 antag 13.4, TDP1 cell CPT -27.0% and DT40 TDP1 no CPT inconclusive.
`O=C(COC(=O)/C=C/c1cccs1)Nc1nc(-c2ccccc2)cs1` gave D3 ag -9.2, IL1B secr inh -12.6, D3 antag -14.5, TDP1 cell CPT 16.4µM* and DT40 TDP1 no CPT 13µM*.

Screens as filed in PubChem BioAssay.
